Percent Effect data for 11 molecules are collected here from ChEMBL document CHEMBL3988442, “University of Dundee, Small-Polar-MMV Screening Library” (2021).

SMILES strings stand for the structures. For some of these results: Measured potencies and affinities stand elsewhere.

What all share (set-up): scale not given: direction of the effect not stated beside the values
In assay [1] the target is Protein translocase subunit SecA (Escherichia coli (strain K12)) (UniProt P10408). Briefly: Assay to Identify E. coli SecA ATPase Inhibitors. It is filed as functional. The settings on record: 30 µM.
The target of assay [2] is T1, Ubiquitin-activating enzyme e1, putative (Leishmania donovani (strain BPK282A1)) (UniProt E9BSI1).
T1 sequence (whole entry): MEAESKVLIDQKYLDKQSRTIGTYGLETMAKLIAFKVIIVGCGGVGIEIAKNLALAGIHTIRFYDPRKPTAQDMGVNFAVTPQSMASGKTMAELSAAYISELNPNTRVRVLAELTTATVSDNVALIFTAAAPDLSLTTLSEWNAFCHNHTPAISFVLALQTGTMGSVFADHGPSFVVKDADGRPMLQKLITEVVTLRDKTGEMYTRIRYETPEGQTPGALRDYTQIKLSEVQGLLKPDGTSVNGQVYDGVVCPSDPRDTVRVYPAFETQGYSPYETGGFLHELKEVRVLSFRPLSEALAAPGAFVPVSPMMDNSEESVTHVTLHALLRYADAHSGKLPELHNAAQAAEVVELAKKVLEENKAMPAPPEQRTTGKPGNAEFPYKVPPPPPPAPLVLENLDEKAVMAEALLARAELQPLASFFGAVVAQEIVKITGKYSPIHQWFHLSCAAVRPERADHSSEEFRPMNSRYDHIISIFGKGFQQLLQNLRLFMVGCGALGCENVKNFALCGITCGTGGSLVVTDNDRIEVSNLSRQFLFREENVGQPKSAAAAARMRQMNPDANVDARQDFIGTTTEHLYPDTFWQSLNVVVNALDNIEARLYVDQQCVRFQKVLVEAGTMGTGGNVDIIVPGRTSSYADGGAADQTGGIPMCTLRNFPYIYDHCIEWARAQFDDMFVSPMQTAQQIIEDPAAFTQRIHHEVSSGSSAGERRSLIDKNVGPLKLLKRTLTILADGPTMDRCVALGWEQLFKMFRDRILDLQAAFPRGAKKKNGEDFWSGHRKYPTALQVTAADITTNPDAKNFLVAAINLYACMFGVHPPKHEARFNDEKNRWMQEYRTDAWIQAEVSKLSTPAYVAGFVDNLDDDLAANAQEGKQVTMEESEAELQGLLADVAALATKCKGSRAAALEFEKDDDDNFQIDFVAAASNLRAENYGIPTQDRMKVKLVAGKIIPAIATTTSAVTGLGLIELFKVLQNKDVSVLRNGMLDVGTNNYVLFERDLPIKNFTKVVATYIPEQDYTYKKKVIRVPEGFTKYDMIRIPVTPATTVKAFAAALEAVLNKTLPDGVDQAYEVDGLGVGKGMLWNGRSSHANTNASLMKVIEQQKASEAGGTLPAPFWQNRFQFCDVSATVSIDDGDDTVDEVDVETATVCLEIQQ
Kind of assay: Leishmania donovani Ubiquitin Activating Enzyme (LdE1). The assay is classed as functional. The conditions noted are these: 30 µM.

Assay [3] deals with AMP-activated protein kinase, AMPK (Homo sapiens) (UniProt P54646+O43741+P54619+Q9UGJ0+Q9Y478+Q13131+Q9UGI9). Kind of assay: AMP-dependent Kinase enzyme assay. An in vitro enzyme assay that detects ADP turnover that is directly proportional to AMPK activity. This uses naive AMPK that is activated during the assay with MK-8722. It is filed as functional. The settings on record: 30 µM.

Assay [4] concerns the target Sialic acid-binding Ig-like lectin 9 (Homo sapiens) (UniProt Q9Y336). Briefly: Hs-Siglec9 ALPHAscreen SOP 20170721. The settings on record: 10 µM. (In Alpha technology, singlet oxygen from a donor bead excites a nearby acceptor bead.)
A further assay relates to Trypanosoma cruzi. Briefly: Trypanosoma cruzi phosphomannomutase and mannose-1-phosphate guanylyltransferase assay. The conditions noted are these: 10 µM. It is filed as functional.
Assay [5] concerns the target T2, Arginase-2, mitochondrial (Homo sapiens) (UniProt P78540).
T2 sequence (whole entry): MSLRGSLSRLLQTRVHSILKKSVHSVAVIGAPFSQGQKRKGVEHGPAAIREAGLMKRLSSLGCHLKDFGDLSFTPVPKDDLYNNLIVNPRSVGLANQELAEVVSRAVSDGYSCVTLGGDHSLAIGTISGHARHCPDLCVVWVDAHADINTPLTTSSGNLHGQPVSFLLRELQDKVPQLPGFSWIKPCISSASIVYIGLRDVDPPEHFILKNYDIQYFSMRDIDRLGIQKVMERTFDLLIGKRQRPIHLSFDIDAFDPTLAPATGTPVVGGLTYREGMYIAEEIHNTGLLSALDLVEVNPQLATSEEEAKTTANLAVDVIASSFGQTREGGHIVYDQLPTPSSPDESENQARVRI
Briefly: in vitro enzyme assay to detect the production of urea directly proportional to the activity of Arginase II. Further: in the data most compounds retested in dose-response had high values. The assay is classed as functional. The settings on record: 33.3 µM.

Assay [6] addresses T3, Proteasome subunit beta (Trypanosoma cruzi) (UniProt O96673).
T3 sequence (whole entry): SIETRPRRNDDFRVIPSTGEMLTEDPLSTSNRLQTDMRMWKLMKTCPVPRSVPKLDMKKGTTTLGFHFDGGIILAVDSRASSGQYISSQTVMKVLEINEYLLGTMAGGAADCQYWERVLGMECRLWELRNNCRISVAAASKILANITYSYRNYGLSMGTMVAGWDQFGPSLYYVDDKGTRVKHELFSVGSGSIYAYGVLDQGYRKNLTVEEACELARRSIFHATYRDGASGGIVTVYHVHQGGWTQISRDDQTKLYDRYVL
Kind of assay: Trypanosoma cruzi proteasome chymotrypsin-like activity (TcProtChymo) assay. Further: in the data most compounds retested in dose-response had high values. The assay is classed as functional. The settings on record: 9.37 µM.

For a further assay, the species on record is Homo sapiens. Kind of assay: To identify inhibition of the IFN signalling (Jak-Stat) pathway via expression of an eGFP reporter gene under the control of an IFN-stimulated response element (ISRE) containing MxA promoter. It is filed as functional. The conditions noted are these: 30 µM. In general terms: In a reporter assay the amount or activity of a reporter protein is the signal.

Assay [7] deals with T4, Tyrosyl-tRNA synthetase, putative (Trypanosoma cruzi (strain CL Brener)) (UniProt Q4DSP6).
T4 sequence (whole entry): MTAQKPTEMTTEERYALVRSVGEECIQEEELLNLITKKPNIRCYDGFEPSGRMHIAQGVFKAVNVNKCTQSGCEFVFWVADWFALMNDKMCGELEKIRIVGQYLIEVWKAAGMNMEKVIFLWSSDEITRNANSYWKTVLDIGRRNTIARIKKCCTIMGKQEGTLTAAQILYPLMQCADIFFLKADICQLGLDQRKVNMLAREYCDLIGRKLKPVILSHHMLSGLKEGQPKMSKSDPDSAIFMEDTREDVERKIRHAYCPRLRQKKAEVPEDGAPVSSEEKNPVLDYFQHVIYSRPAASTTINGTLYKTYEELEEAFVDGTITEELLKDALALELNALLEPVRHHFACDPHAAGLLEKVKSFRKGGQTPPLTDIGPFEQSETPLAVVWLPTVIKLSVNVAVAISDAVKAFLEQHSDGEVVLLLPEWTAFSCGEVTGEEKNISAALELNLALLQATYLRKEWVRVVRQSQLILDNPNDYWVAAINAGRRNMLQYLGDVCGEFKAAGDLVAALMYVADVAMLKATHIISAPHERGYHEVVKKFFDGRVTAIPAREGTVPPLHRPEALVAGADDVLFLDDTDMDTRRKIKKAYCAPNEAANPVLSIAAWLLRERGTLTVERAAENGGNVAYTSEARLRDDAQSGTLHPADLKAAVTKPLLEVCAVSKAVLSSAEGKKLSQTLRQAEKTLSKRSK
Kind of assay: Trypanosoma cruzi tyrosyl tRNA synthetase (TcYRS) _High Tyrosine SOP. Further: in the data most compounds retested in dose-response had high values. The assay is classed as functional. The conditions noted are these: 30 µM.

Assay [8] concerns the target T4, Tyrosyl-tRNA synthetase, putative (Trypanosoma cruzi (strain CL Brener)). Briefly: Trypanosoma cruzi tyrosyl tRNA synthetase (TcYRS) SOP. It is filed as functional. The conditions noted are these: 30 µM.
For assay [9], the target named is Chromo domain-containing protein 1 (Saccharomyces cerevisiae (strain ATCC 204508 / S288c) (Baker's yeast)) (UniProt P32657). Kind of assay: ScCHD-1 Enzyme Inhibition Assay. Further: in the data most compounds retested in dose-response had high values. The settings on record: 30 µM. It is filed as functional.
Chain of Chromo domain-containing protein 1 (Saccharomyces cerevisiae (strain ATCC 204508 / S288c) (Baker's yeast)) (P32657 whole entry, the tested form may be a part): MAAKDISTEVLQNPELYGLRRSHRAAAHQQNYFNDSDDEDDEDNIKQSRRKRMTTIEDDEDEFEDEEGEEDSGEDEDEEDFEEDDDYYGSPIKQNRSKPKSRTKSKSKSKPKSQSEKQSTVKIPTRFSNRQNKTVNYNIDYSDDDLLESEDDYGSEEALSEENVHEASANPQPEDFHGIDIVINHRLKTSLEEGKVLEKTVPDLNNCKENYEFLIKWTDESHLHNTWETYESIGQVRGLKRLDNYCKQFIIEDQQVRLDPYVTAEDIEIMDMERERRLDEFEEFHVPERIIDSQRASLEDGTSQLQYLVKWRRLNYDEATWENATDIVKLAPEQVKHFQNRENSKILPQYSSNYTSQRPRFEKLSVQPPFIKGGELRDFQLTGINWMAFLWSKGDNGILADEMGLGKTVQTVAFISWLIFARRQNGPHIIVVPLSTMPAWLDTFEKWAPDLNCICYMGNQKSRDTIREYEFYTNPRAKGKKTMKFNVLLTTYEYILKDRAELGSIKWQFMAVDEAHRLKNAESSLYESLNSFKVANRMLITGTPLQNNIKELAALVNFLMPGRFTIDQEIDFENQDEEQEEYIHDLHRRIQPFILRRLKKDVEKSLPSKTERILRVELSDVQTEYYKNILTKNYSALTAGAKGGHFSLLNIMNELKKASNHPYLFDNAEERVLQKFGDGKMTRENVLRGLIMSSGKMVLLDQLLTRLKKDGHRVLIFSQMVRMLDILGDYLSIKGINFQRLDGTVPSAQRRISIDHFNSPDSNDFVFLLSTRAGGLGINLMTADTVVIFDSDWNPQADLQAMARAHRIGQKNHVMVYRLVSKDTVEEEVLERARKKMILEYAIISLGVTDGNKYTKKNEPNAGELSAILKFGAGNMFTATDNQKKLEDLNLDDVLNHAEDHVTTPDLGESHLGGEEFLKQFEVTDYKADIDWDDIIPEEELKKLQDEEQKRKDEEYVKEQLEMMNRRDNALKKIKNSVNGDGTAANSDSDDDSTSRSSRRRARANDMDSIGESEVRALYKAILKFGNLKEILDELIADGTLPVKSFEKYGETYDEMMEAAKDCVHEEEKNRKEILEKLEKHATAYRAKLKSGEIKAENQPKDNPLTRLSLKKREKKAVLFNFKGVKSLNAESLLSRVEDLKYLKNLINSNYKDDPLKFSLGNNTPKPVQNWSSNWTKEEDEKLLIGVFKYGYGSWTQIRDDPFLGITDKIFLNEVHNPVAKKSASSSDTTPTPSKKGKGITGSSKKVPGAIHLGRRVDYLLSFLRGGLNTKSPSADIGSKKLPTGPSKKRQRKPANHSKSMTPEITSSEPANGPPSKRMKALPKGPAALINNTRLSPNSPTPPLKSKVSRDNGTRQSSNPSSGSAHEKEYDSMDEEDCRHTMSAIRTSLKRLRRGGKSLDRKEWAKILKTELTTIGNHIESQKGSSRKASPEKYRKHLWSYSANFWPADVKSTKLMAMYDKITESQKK

Chain of Sialic acid-binding Ig-like lectin 9 (Homo sapiens) (Q9Y336 whole entry): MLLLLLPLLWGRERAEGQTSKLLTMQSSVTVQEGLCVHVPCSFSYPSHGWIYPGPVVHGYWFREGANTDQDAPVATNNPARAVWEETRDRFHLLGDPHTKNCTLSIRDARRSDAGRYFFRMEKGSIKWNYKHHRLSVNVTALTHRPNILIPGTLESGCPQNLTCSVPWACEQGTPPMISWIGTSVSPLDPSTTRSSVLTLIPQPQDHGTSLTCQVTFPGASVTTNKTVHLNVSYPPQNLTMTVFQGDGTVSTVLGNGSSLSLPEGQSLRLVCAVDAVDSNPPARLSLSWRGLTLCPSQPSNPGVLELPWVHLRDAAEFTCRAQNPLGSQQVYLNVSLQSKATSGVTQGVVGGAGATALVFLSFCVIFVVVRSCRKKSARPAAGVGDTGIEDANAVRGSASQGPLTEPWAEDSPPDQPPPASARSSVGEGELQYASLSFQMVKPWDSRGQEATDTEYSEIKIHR
Chain of Protein translocase subunit SecA (Escherichia coli (strain K12)) (P10408 whole entry): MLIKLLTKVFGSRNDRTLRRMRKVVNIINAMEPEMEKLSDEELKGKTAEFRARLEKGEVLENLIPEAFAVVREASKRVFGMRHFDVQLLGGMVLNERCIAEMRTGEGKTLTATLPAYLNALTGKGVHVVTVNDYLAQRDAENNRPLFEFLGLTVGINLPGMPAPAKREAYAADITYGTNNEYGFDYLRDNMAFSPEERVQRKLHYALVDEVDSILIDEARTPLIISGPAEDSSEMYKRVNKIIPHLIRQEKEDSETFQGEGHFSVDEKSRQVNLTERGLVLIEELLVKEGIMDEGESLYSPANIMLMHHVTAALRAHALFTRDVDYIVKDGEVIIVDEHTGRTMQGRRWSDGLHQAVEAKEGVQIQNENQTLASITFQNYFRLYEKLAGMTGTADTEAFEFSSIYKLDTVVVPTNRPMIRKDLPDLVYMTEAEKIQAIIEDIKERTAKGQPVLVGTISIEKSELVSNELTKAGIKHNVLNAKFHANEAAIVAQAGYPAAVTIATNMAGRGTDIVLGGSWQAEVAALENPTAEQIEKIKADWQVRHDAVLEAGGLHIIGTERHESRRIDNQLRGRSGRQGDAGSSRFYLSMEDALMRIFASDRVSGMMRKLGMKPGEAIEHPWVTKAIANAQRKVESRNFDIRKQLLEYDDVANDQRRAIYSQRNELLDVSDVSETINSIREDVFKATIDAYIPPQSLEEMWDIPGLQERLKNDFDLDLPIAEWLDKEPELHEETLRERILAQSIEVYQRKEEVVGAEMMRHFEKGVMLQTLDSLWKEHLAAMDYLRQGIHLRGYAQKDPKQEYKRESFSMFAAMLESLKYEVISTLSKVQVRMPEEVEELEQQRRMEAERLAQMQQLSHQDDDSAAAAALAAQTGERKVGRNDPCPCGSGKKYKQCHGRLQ

As for `Cc1cc2n(n1)CC(CNC1CCN(c3ccc(F)cc3)CC1)CN2` (stereo unspecified), the Percent Effect in assay [1] was -2.69%; in assay [2], 8.11%; in assay [3], -9.27%; in assay [4] it was 18.6%; in the assay on Trypanosoma cruzi, 6.35%; in [5], 15.1%. Moreover, the Percent Effect in [6] is -0.0858%; in the assay filed under Homo sapiens it was -21.8%; in [7], 1.07%; in [8], 18.5%; in assay [9] it was -6.89%.
Regarding `CC(C)Cc1noc(CN2CCN(C(=O)c3ccco3)CC2)n1`, the Percent Effect in [1] is 1.31%; in assay [2], 2.74%; in assay [3] it was 2.5%; in assay [4], 1.08%; in the assay on Trypanosoma cruzi, 3.17%; in [5], 0%. Besides, the Percent Effect in [6] was 8.99%; in the assay listed under Homo sapiens, 5.51%; in [7], 5.21%; in assay [8], 8.64%; in assay [9] it was -2.76%.
With `CN1N=C(C(=O)N(Cc2ccco2)C2CC2)CCC1=O`, the Percent Effect is -3.94% in assay [1]; 0% in assay [2]; 7.53% in [3]; 0.679% in [4]; 1.46% in the assay with Trypanosoma cruzi; -1.18% in assay [5]. The Percent Effect in assay [6] turned out to be 9.49%; in the assay listed under Homo sapiens it was 4.75%; in assay [7], 4.25%; in assay [8], 5.2%; in assay [9], 8.43%.
Regarding `CC(=O)N1CCN(C(=O)C(C)n2cncn2)CC1` (stereo unspecified), the Percent Effect was -3.75% in assay [1]; 8.86% in assay [2]; 5.62% in [3]; 3.27% in [4]; 1.13% with Trypanosoma cruzi; -1.5% in assay [5]. In addition, the Percent Effect in assay [6] is 10.3%; in the assay listed under Homo sapiens, 1.42%; in assay [7], 5.21%; in assay [8] it was 12.7%; in assay [9] it was -21.9%.
For `CN(CCN1CCOCC1)C(=O)CCc1cccc(Cl)c1`, the Percent Effect in assay [1] was -0.257%; in assay [2], 13.2%; in [3], -2.72%; in assay [4] it was -7.75%; in the assay on Trypanosoma cruzi it was -4.58%; in assay [5], -9.47%. Further, the Percent Effect was 12.2% in [6]; 17.3% in the assay filed under Homo sapiens; 1.06% in assay [7]; 7.79% in assay [8]; -4.62% in [9].
Regarding `CCOc1nnc(CN(C)CC2CCCN2c2cccnn2)s1` (stereo unspecified), the Percent Effect was -2.36% in assay [1]; 7.89% in assay [2]; -1.61% in assay [3]; -2.87% in assay [4]; 3.41% in the assay on Trypanosoma cruzi; -8.28% in [5]. In addition, the Percent Effect in assay [6] was 20.2%; in the assay listed under Homo sapiens it was -2.35%; in assay [7] it was 3.19%; in assay [8], 10.4%; in assay [9], -4.84%.
With `CSc1cccc(CNC(=O)C2CC(=O)N(CCN(C)C)C2)c1` (stereo unspecified), the Percent Effect in assay [1] was 0.794%; in assay [2] it was 5.33%; in assay [3] it was -10.1%; in assay [4], 4.4%; in the assay on Trypanosoma cruzi it was -2.82%; in assay [5] it was 1.56%. Also, the Percent Effect in assay [6] was 15.7%; in the assay listed under Homo sapiens, 9.77%; in assay [7] it was 4.92%; in assay [8] it was 13.6%; in assay [9], -3.47%.
As for `CN(C)C(=O)N1CCn2nc(CNC(=O)CCC(F)(F)F)cc2C1`, the Percent Effect in assay [1] was 0.369%; in [2], 6.94%; in [3] it was -0.273%; in assay [4], 2.6%; in the assay with Trypanosoma cruzi, 4.18%; in assay [5], 13.7%. Besides, the Percent Effect was 10.3% in [6]; 15% in the assay listed under Homo sapiens; 6.32% in assay [7]; 15.4% in assay [8]; -4.37% in assay [9].
Take `CC(C)(C#N)C(=O)N1CCCC(c2cc(C(F)(F)F)[nH]n2)C1` (stereo unspecified): the Percent Effect was -6.75% in assay [1]; 16.2% in assay [2]; -6.25% in assay [3]; 19.3% in [4]; 3.44% with Trypanosoma cruzi; -2.03% in assay [5]. Also, the Percent Effect in assay [6] was 4.85%; in the assay filed under Homo sapiens it was 14.8%; in assay [7], 2.97%; in assay [8], 11%; in assay [9] it was -8.63%.
Regarding `CC(NC(=O)CSCC#N)c1ccccc1` (stereo unspecified), the Percent Effect was -1.5% in [1]; 28.9% in [2]; -6.37% in assay [3]; -7.6% in assay [4]; 5.51% with Trypanosoma cruzi; 0% in assay [5]. Also, the Percent Effect in assay [6] is 15%; in the assay filed under Homo sapiens, 5.31%; in [7], 7.39%; in assay [8], 23.5%; in assay [9], -11.2%.
As for `CCN1CC2(CCN(CCOCCO)CC2)CC(c2ccccc2)C1=O` (stereo unspecified), the Percent Effect in [1] is -1.44%; in [2], 8%; in [3] it was -14.6%; in assay [4] it was 3.65%; with Trypanosoma cruzi, 0.292%; in assay [5], -3.12%. Also, the Percent Effect in assay [6] was 15.2%; in the assay listed under Homo sapiens, 14.3%; in assay [7], 2.73%; in assay [8], 8.64%; in assay [9], -6.05%.
